From PubChem BioAssay
ADAM17 inh: inhibits human ADAM17 | P78536 | recombinant ADAM17, EDANS/DABCYL FRET peptide cleavage | inhibition, % at 6.95 µM | 0.83% of 370,000 active | AID 720648;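 active = inhibition above the mean of compounds lying between control limits plus 3 SD, set per campaign, cut at about 8.5% in these data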;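 note: 0% = DMSO-only wells as the low control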
FAS-TE inh: inhibitors of human fatty acid synthase thioesterase domain | P49327 | recombinant FAS-TE, OMFH fluorogenic substrate, fluorescence endpoint | inhibition, % at 15 µM | 0.67% of 360,000 active | AID 602261;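 active = compounds whose normalised, plate-corrected inhibition of enzyme fluorescence in the single-dose primary screen is 50% or more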;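 note: 0% = DMSO with enzyme and 100% = substrate without enzyme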
NR3A LBD binder: NR3A (human) ligand-binding domain modulation. NR3A LBD differential scanning fluorimetry, Tm shift; 0% = protein alone, 100% = glycine-bound protein. Tm shift relative to glycine control, % at 25 µM. 2.5% of 340,000 active. AID 1259313;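 active = melting temperature shift of at least 10% of the positive control shift, at one fixed dose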
KLK7 zymogen act: activators of human kallikrein-7 zymogen; purified proKLK7, EDANS-DABCYL substrate fluorescence; 100% is mature enzyme control, 0% vehicle; activation, % at 7 µM; 0.9% of 370,000 active;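 active = activation above the mean of all tested compounds plus 3 SD, computed per campaign excluding outliers beyond control limits, cut at about 13% in these data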
ADAM10 inh: inhibits human ADAM10; recombinant ADAM10, EDANS/DABCYL FRET peptide cleavage, 3 h; inhibition, % at 7 µM; 0.62% of 370,000 active;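 active = inhibition above a per-campaign cutoff equal to the mean of compounds falling between control-based bounds plus 3 SD, cut at about 20% in these data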;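 note: 0% = DMSO wells while the 100% control is not disclosed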
ADAM10 counter: counter-screen for ADAM17 exosite inhibitors: inhibitors of human ADAM10 | shares compounds with ADAM17 inh | recombinant ADAM10, EDANS/DABCYL FRET peptide cleavage, 3 h | inhibition, % at 6.95 µM | 47% of 2,900 active | AID 743256;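 active = mean inhibition over the triplicate runs exceeds the activity threshold set in the earlier primary screen, cut at about 20% in these data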;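 note: 0% = DMSO wells and 100% = marimastat wells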
ADAM17 confirm: human ADAM17 inhibition, confirmation; shares compounds with ADAM17 inh; recombinant ADAM17, EDANS/DABCYL QFRET peptide cleavage; inhibition, % at 6.95 µM; 65% of 2,900 active; AID 743257;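 active = mean inhibition across replicates above the hit cutoff set in the primary screen, cut at about 8.5% in these data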;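 note: 0% = DMSO wells and 100% = marimastat wells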
* marks the source's active call; other numbers are inactive results; . = not tested or not shown. This is a sample that favours compounds with a hit; in the whole collection about 4.6% have one here.

SMILES	ADAM17 inh	FAS-TE inh	NR3A LBD binder	KLK7 zymogen act	ADAM10 inh	ADAM10 counter	ADAM17 confirm
CCN1CCN(c2cc(SC(C)C)nc(-c3ccc(OC)cc3)n2)CC1	13*	13	2	0	14	23*	15*
O=C(COc1cccc(Cl)c1)NNC(=S)Nc1ccccc1	9.8*	-8	-1	-1	13	14	9.7*
O=C(CC1SC(=O)N(c2ccccc2)C1=O)Nc1ccccc1 (stereo not given)	9.3*	-3	-20	0	12	1	16*
CCOc1cc(/C=C2\SC(=S)N(Nc3ccccc3)C2=O)ccc1O	9.5*	-5	5	0	17	31*	14*
COc1ccccc1NS(=O)(=O)c1cc(NC(=O)Nc2ccccc2)ccc1N1CCCCC1	8.8*	21	20*	0	13	4	8
COc1cc2cnc(C3=CCCCC3)cc2cc1OC	-23	2	1	5	-103	.	.
Cn1cccc1-c1cc(C(=O)N/N=C/c2ccc(F)cc2)[nH]n1	-1	-2	9	0	-1	.	.
CCc1ccc(C(C)NC(=O)/C(C#N)=C\c2cn[nH]c2-c2ccccc2)cc1 (stereo not given)	11*	-63	-4	0	17	35*	17*
COC(=O)[C@H]1C[C@@]2(N3CCCCC3)c3ccccc3N[C@H]2N1S(=O)(=O)c1ccc([N+](=O)[O-])cc1	0	.	.	0	7	.	.
O=C(CN1CCc2onc(-c3ccc(-n4cc(C5=CCCCC5)nn4)cc3)c2C1=O)N1CCOCC1	-1	.	.	1	-17	.	.
COCCNC(=S)N1C[C@H]2CON(C)[C@H]2C[C@H]1c1ccccc1Br	9.4*	.	.	0	-2	-10	-2
COc1ccc(-c2cc(C#N)nc(N3CCN(C)CC3)n2)cc1	-60	-3	0	6	-182	.	.
CCCCCCCCN1C(=O)[C@@H](CC(=O)NCCc2ccccc2OC)C[C@@]2(C(=O)OC)C1=C[C@H](COCc1ccccc1)O[C@@H]2C	-5	.	.	0	-4	.	.
Cc1cn(CCC(=O)Nc2ccccc2N2CCOCC2)c2ccccc12	8.9*	11	1	0	9	25*	12*
O=C(c1ccc(C(F)(F)F)cc1)N1CCC(=O)N([C@H](COCc2ccc(Cl)cc2)Cc2ccccc2)CC1	6	26	.	0	13	.	.
Cc1ccc(S(=O)(=O)/N=C2/NC(=O)/C(=C/c3cc([N+](=O)[O-])ccc3O)S2)cc1	8.6*	-2	28*	1	13	-2	1
CCOC(=O)C1CSCCS(=O)(=O)N1Cc1ccc(C)cc1 (stereo not given)	1	.	.	0	1	.	.
C=CC[C@@H](Cc1ccc(F)cc1)C(=O)OC[C@@H]1CCCN1C(=O)[C@H](CC=C)CC(=O)N(CCO)Cc1ccccc1	10*	18	1	0	19	6	7
COC(=O)C1CN(Cc2cn(Cc3ccccc3)nn2)CCS(=O)(=O)N1Cc1ccc(Cl)cc1 (stereo not given)	0	.	.	1	1	.	.
Cc1ccc(CN2CCCCC(NC(=O)c3ccc(Br)cc3)C2=O)cc1 (stereo not given)	2	.	.	1	10	.	.
COc1cc(CN2C[C@@H](CO)O[C@@H](n3cnc4c(N5CCN(c6ccccc6)CC5)ncnc43)C2)cc(OC)c1OC	9.1*	-1	.	0	5	0	3
O=C(C1=NN(c2ccccc2)C2C(=O)N(c3ccc(Cl)cc3)C(=O)C12)c1ccccc1 (stereo not given)	-1	5	-2	0	9	.	.
COC(=O)[C@]12CCCCC=C1N(Cc1cccc3ccccc13)C(=O)[C@H](CC(=O)NCc1cccc3ccccc13)C2	12*	24	.	0	16	23*	12*
O=C(/C=C/c1cn(-c2ccccc2)nc1-c1ccccc1)Nc1ccc(C(=O)O)cc1	-5	23	-2	0	4	.	.
Cc1ccc(S(=O)(=O)N2CCCC2c2cccc3[nH]cc(C)c23)cc1 (stereo not given)	2	.	.	0	0	.	.
O=S1(=O)c2ccccc2-c2c(nnn2Cc2ccccc2)CN1C1CC1	0	.	.	0	3	.	.
Cc1ccc(-n2nnnc2SCC(=O)Nc2ccccc2-c2ccccc2)cc1C	9.0*	25	-18	0	10	26*	15*
Nn1c(SCC(=O)NC2CCCCC2)nnc1-c1cc(-c2ccc(F)cc2)n[nH]1	-4	.	.	0	-11	.	.
